Rows were chosen to be rich in hits. Some 3.5% of all compounds tested hit in one or more screens of this group.
TEAD-YAP inh – TEAD-YAP interaction inhibition; HEK-TIYL cells, TEAD-Gal4/YAP UAS-luciferase luminescence; inhibition, % at 9.12 µM; actives 1.4% (n = 640,000); in the data active = inhibition above about 32%
MITF inh – blocks human microphthalmia-associated transcription factor; O75030; AlphaScreen MITF homodimerization, bead proximity signal; inhibition, % at 2.6 µM; actives 0.91% (n = 650,000); AID 1259374; in the data active = inhibition above about 50%
FBW7 activator – activators of human E3 ligase FBW7. Q969H0. AlphaScreen FBW7–phospho-cyclin E peptide binding, activator screen. normalized activity (activation), % at 26.1 µM. actives 0.13% (n = 650,000); in the data active = normalized activity above about 1.9%;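 also: purified mutant Fbw7 with reduced substrate affinity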
Target sequence (Q969H0 whole entry, looked up): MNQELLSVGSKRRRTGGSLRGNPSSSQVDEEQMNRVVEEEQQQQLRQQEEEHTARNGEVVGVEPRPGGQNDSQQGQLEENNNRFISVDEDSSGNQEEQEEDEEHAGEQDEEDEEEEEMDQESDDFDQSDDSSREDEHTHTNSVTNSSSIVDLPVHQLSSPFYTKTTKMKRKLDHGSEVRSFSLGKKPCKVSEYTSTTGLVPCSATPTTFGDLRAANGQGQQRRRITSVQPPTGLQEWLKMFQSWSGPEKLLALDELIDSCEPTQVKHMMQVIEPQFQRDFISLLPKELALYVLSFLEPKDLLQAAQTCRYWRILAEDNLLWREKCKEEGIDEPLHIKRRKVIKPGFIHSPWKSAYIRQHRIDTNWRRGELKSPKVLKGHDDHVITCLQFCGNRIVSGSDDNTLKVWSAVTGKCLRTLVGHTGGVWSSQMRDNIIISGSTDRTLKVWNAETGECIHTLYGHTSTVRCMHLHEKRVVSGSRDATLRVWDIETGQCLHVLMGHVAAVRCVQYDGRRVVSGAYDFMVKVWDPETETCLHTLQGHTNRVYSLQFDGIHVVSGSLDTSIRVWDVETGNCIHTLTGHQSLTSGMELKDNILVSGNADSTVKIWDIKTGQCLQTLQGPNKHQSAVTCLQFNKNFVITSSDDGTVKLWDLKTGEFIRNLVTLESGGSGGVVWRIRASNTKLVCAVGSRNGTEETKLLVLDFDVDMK
GPR151 activ – activates the human receptor GPR151; PathHunter beta-arrestin GPR151 cells, luminescence; activation, % at 11.2 µM; actives 1% (n = 650,000); in the data active = activation above about 4.9%
Numbers stand for hits; n = inactive; x = not tested or not shown.

SMILES | TEAD-YAP inh | MITF inh | FBW7 activator | GPR151 activ
CCOc1ccc2ccc(OCC)c(/C=C3/NC(=S)NC3=O)c2c1 | 57 | n | n | n
CC(C)C(=O)Nc1c2c(nn1-c1ccccc1)CS(=O)(=O)C2 | n | n | n | n
CC(C)(C)c1ccc(-c2nc(-c3ccccn3)no2)cc1 | 96 | n | n | n
Cc1ccc(C)c(Nc2nc(NCCN(C)C)nc3nccnc23)c1 | n | n | 2.1 | n
O=C(NC1C2CC3CC(C2)CC1C3)c1ccc(CN2CCC(O)CC2)[nH]c1=O (configuration not stated) | n | n | n | n
CCOC(=O)c1cnc2c(OC)cccc2c1NCCCN(CC)CC | 83 | n | n | n
CCOC(=O)c1c(N)sc(C(=O)Nc2cccc(Cl)c2)c1C | 49.8 | n | n | n
Cc1sc(NC(=O)c2ccccc2Cl)c(C#N)c1C | n | n | 2.6 | n
Clc1cnc(Nc2ccc(-n3cnc(N4CCOCC4)n3)cc2)nc1-c1ccno1 | n | n | n | n
CCC(C)C1(c2ccccc2)SC(NC(C)=O)=NN1C(C)=O (configuration not stated) | 38.1 | n | n | n
O=C(Nc1cccnc1)C(=O)Nc1ccc2c(c1)OCCO2 | 58.9 | n | n | n
O=C(c1cnn(-c2ccccc2)c1-n1cccc1)N1CCN(c2ccccn2)CC1 | n | n | n | n
CO/N=C(\CSc1ccccc1OC)c1sc2ncnn2c1C | n | n | n | n
CCOc1ccc(Br)cc1C(=O)N/N=C/c1ccc2c(c1)OCO2 | 33 | n | n | n
Cc1ccc(-c2cn3ccccc3n2)cc1 | 53 | n | n | n
COc1cccc(-n2c(SCC(=O)N3CCN(c4ccccc4OC)CC3)nc3n[nH]c(C)c3c2=N)c1 | 42.7 | n | n | n
COc1cccc(NC(=O)C(=O)N/N=C(\C)CC(=O)NC2CCCCCCC2)c1 | n | n | n | n
CN(C)CCN(CC1CCCC1)C(=O)Nc1ccc(-c2cn[nH]c2)cc1N(C)CCN(C)C | 36 | n | n | n
O=C(Nc1ccc(Cl)cn1)c1ccc(C2CCCCC2)cc1 | 40 | n | n | n
CCOc1ccc(/C=N/NC(=O)CNc2cccc3ccccc23)cc1OCC | n | n | n | n
O=C(Nc1ccccc1)c1nc[nH]c1C(=O)Nc1ccccc1 | n | n | n | n
CCOC(=O)N1CCc2c(sc(NCc3ccccn3)c2C(=O)Nc2ccc(OC)cc2OC)C1 | 48 | n | n | n
COc1ccc(S(=O)(=O)Nc2ccc3c(c2)OCCO3)cc1Br | n | n | n | n
Cc1ccc2nc(-c3ccc(O)cc3O)cn2c1 | 80 | n | n | n
COc1ccc(N(CC(=O)NCc2ccccc2C)S(C)(=O)=O)c(OC)c1 | n | n | n | n
SMILES | TEAD-YAP inh | MITF inh | FBW7 activator | GPR151 activ
Cc1ccn2cc(-c3ccc(O)c(O)c3)nc2c1 | 64.1 | n | n | n
O=C(Nc1nc2ccccc2[nH]1)c1cc(F)c(F)cc1Cl | 54 | n | n | n
O=C(O)CCCN1C(=O)/C(=C/c2ccc(O)cc2)SC1=S | 75 | n | n | n
Cc1cc([N+](=O)[O-])nn1Cc1ccc(Cl)c(Cl)c1 | n | n | n | n
CCc1c(C)nc(SCC(=O)Nc2ccccc2C(=O)OC)[nH]c1=O | n | n | n | n
O=C1NC(=S)NC(=O)C1=Cc1cn(-c2ccccc2)nc1-c1ccc2c(c1)OCCO2 | n | n | n | n
Cc1cc(OCC(=O)NN2CCN(C)CC2)ccc1[N+](=O)[O-] | n | n | n | n
COc1ccc(-c2c(C)nn3c(NCc4ccncc4)cc(C)nc23)cc1 | n | n | 4.0 | n
COc1ccc(C2=NN(C(=O)CSc3nnc(CNC(=O)c4ccco4)n3-c3cc(C)ccc3C)C(c3ccc(OC)cc3)C2)cc1 (configuration not stated) | n | n | 3.6 | n
CC1=C(C(=O)OC(C)C)C(c2ccsc2)C2=C(CC(c3cccs3)CC2=O)N1 (configuration not stated) | 67.0 | n | n | n
Cc1ccc(C(=O)N2CCC(c3nc(-c4ccncc4)no3)CC2)cc1F | n | n | n | n
CCN(CC)C(=O)CSc1nc2n[nH]c(C)c2c(=N)n1-c1cc(Cl)ccc1C | n | n | n | n
Cn1c(C(=O)O)c(CC(=O)NCCN2CCOCC2)c2ccccc21 | n | n | n | n
CCn1c2[n+](c3ccccc31)CC(O)CS2 (configuration not stated) | n | n | n | n
CCCOC(=O)C1=C(C)NC2=C(C(=O)CCC2)C1c1cccc(Cl)c1 (configuration not stated) | n | n | n | n
COc1ccc(C(=O)NCc2ccccc2)cc1I | n | n | n | n
COc1cc(Cl)cc(/C=C2/NC(=O)N(Cc3ccc(Br)cc3)C2=O)c1O | n | n | n | n
O=C(NCCCc1ccccc1)C1CCN(C(=O)N2CCOc3ccc(Cl)cc32)CC1 | n | n | n | n
N#Cc1cc2cc3c(cc2nc1SCC(=O)NCc1ccc2c(c1)OCO2)OCCO3 | 50.2 | n | n | n
CC(C)(C)NC(=O)C(c1ccncc1)N(C(=O)c1csnn1)c1ccc(Cl)cc1 (configuration not stated) | n | n | n | n
CCN(CC)c1ccc(C(=O)O)cc1 | n | n | n | n
CC1CCN(c2ccc(-c3c(C#N)c(N)n4c(nc5ccccc54)c3C#N)cc2[N+](=O)[O-])CC1 | n | n | n | n
CC(C)n1cnc2c(NCCc3ccc(O)cc3)nc(Nc3ccc4ncccc4c3)nc21 | 38.9 | n | n | n
CC(=O)NCC(=O)N1CCC(Oc2ccc(C(=O)NCCc3ccccc3)cc2)CC1 | 33 | n | n | n
Cc1ccc(OCC(=O)Nc2ccccc2)c(Br)c1 | 70.3 | n | n | n
SMILES | TEAD-YAP inh | MITF inh | FBW7 activator | GPR151 activ
CCn1c(C(=O)O)c(CC(=O)Nc2ccc(F)c(Cl)c2)c2ccccc21 | n | n | n | n
CCc1ccc(NC2=C(Cl)C(=O)N(c3ccccc3OC)C2=O)cc1 | n | n | n | n
CCc1ccc(N2C(=O)C(Cl)=C(Nc3cccc(OC)c3)C2=O)cc1 | 54 | n | n | n
CCOC(=O)CCN1C(=O)[C@H]2[C@H]3[C@H](O)[C@H](O)C/C(=N\NC(=O)OCC)[C@H]3CC[C@H]2C1=O | x | n | n | n
O=C(CCl)OCn1nnc2ccccc2c1=O | n | n | n | n
Cn1c(=O)n(CCCO)c(=O)c2c1nc1n2CCCN1c1ccc(Oc2ccccc2)cc1 | n | n | n | n
COc1ccc(-c2cn3ccccc3n2)cc1 | 66 | n | n | n
CC1CN(Cc2ccc(Cl)cc2)CC(C)O1 (configuration not stated) | n | n | n | n
Cc1cc2nccc(NC(=O)CSc3ccccc3)n2n1 | n | n | 2.1 | n
Cc1ccc(C(=O)/C(=C\c2cccs2)c2nc3ccccc3o2)cc1 | 72.7 | n | n | n
Cc1nc2c(C(=O)Nc3ccc(N4CCOCC4)cc3)snc2c(=O)[nH]1 | 32.8 | n | n | n
COc1cc(CN2CCN(S(=O)(=O)c3ccc([N+](=O)[O-])cc3)CC2)cc(OC)c1OC | n | n | n | n
CCOC(=O)c1ccc(NC(=S)Nc2cccc(OC)c2)cc1 | 61.8 | n | n | n
